Source: PubChem BioAssay
This is a sample that favours compounds with a hit; in the whole collection about 7% have one here.
rCAG binder: binders of r(CAG) RNA repeats, primary screen, biochemical, fluorescence; AID 651821, 2012; inhibition, % at 3 µM; 370,000 tested, 1.3% active; r(CAG) RNA repeat, TO-PRO-1 dye displacement fluorescence;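 active = inhibition above the plate cutoff, the mean of all test compounds on that plate plus 3 SD, cut at about 35% in these data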;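 note: 0% = DMSO alone and 100% = 100 µM mitoxantrone as full dye displacement; higher means more dye released from RNA so lower well fluorescence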
NR3A LBD binder: binders of NR3A ligand-binding domain, primary screen, biophysical, differential scanning fluorimetry, uHTS | Tm shift relative to glycine control, % at 25 µM | AID 1259313, 2017 | Glutamate receptor ionotropic, NMDA 3A (GRIN3A) ligand-binding domain | 340,000 tested, 2.5% active | NR3A LBD differential scanning fluorimetry, Tm shift; 0% = protein alone, 100% = glycine-bound protein;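 active = melting temperature shift of at least 10% of the positive control shift, at one fixed dose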
AHR act: AHR activators, primary screen, cell-based, luminescence, luciferase reporter, human; Aryl hydrocarbon receptor (Homo sapiens), P35869; AHR-responsive luciferase reporter cells; activation, % at 5 µM; 320,000 tested, 2.5% active; in the data active = activation above about 47%;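 note: 0% = vehicle wells and 100% = reference agonist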
KLK7 zymogen act: proKLK7 zymogen activators, primary screen, biochemical, fluorescence intensity; Kallikrein-7 (Homo sapiens), P49862; purified proKLK7, EDANS-DABCYL substrate fluorescence; 100% is mature enzyme control, 0% vehicle; activation, % at 7 µM; 370,000 tested, 0.9% active;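 active = activation above the mean of all tested compounds plus 3 SD, computed per campaign excluding outliers beyond control limits, cut at about 13% in these data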
ADAM17 inh: ADAM17 inhibitors, primary screen, biochemical, QFRET; Disintegrin and metalloproteinase domain-containing protein 17 (Homo sapiens), P78536; recombinant ADAM17, EDANS/DABCYL FRET peptide cleavage; inhibition, % at 6.95 µM; 370,000 tested, 0.83% active;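 active = inhibition above the mean of compounds lying between control limits plus 3 SD, set per campaign, cut at about 8.5% in these data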;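 note: 0% = DMSO-only wells as the low control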
Target sequence (P78536 215-824 limits assumed): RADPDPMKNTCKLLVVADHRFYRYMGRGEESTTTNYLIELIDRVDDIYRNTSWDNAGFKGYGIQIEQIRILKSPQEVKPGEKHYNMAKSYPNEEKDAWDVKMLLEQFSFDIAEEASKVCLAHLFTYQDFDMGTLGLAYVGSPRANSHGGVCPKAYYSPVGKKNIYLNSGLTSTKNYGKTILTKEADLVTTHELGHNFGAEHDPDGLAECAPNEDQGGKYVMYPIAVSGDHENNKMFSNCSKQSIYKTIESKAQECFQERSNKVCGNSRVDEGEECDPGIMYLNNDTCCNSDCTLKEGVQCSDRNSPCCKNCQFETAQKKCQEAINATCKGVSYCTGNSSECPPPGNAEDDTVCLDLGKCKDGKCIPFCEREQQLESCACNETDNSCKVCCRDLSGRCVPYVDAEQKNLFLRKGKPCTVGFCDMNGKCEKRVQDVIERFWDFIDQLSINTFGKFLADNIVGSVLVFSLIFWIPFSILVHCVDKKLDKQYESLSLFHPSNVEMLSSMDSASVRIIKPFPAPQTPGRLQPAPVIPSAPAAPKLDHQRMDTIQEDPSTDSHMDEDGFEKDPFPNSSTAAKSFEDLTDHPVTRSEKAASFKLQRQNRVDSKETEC
ADAM10 inh: human ADAM10 inhibitors, primary screen, biochemical, QFRET, HTS. AID 720582, 2013. 370,000 tested, 0.62% active. inhibition, % at 7 µM. Disintegrin and metalloproteinase domain-containing protein 10 (Homo sapiens), O14672. recombinant ADAM10, EDANS/DABCYL FRET peptide cleavage, 3 h;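 active = inhibition above a per-campaign cutoff equal to the mean of compounds falling between control-based bounds plus 3 SD, cut at about 20% in these data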;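 note: 0% = DMSO wells while the 100% control is not disclosed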
* hit, by the source's call; · = no result given.

SMILES	rCAG binder	NR3A LBD binder	AHR act	KLK7 zymogen act	ADAM17 inh	ADAM10 inh
CC(=O)C1(C(=O)Nc2cc(C)cc(C)c2)CC(c2ccccn2)=NO1 (stereo not drawn)	7.7	·	·	-0.9	-5.2	-20.4
CCS(=O)(=O)N1CCN(c2ccc([N+](=O)[O-])c(N3CCOCC3)c2)CC1	-2.1	15.8*	1.4	0.1	0.6	0.3
COc1ccc(-c2ccc3c(N)c(C(=O)c4cccc(OC)c4)sc3n2)cc1	31.3	17.4*	77.3*	1.7	-35.8	-109.2
COc1ccc(OC)c(Nc2nc(-c3ccccc3O)nc3ccccc23)c1	5.2	-3.2	3.7	-0.7	-3.6	-3.5
Nc1nonc1-n1nnc(C(=O)N/N=C/c2ccc(OCc3ccccc3)cc2)c1COc1ccc(F)cc1	6.1	19.1*	3.0	0.6	-2.7	9.9
CCCCOc1ccc(C(=O)n2ccc3ccc(-c4ccc5ccn(Cc6ccccc6)c5c4)cc32)cc1	8.3	·	·	4.5	-7.1	-18.4
COc1cc(O)oc1C=Nc1ccc(C(F)(F)F)cc1	2.5	-2.6	53.9*	0.1	-6.3	-4.8
C[C@H]1[C@H](N(C)C)CC[C@@]23CCCN2C(=O)CCC[C@@H]13	·	·	·	·	-1.6	4.1
N#C/C(=C\c1ccc(-c2ccccc2[N+](=O)[O-])o1)C(=O)Nc1nc(-c2cccs2)cs1	49.5*	11.7*	58.5*	-0.3	2.9	9.6
O=C1c2ccccc2C(=O)c2c1ccc(C(=O)N1CCCCC1)c2NCCO	-3.2	12.3*	1.1	-0.5	-3.9	-6.6
COc1ccc(-n2c(SCC(=O)Nc3ccc(C(=O)O)cc3)nnc2-c2cccs2)cc1	23.9	-2.2	2.5	-0.6	-5.5	-12.6
CC(OC(=O)c1ccc(Cl)c(S(N)(=O)=O)c1)C(=O)NCc1ccc2c(c1)OCO2 (stereo not drawn)	2.9	14.1*	5.1	0.2	-4.2	-7.1
COC(=O)c1ccc(NC(=O)c2ccc(NS(=O)(=O)c3cccc4cccnc34)cc2)cc1	·	3.0	-0.9	·	·	·
Cc1ccc(CNC(=O)c2cc(-c3cc(C)cc(C)c3O)n[nH]2)cc1	11.8	11.5*	36.8	0.3	-3.0	-7.4
COc1ccc(C(C(=O)N(C)C2CCCC2)N(Cc2ccc(F)cc2)C(=O)c2ccc3ccccc3c2)cc1OC (stereo not drawn)	7.5	·	·	0.0	8.3	1.5
OC(c1ccccc1)(c1nc(-c2ccc3ccccc3c2)cs1)C(F)(F)F (stereo not drawn)	7.3	·	·	-0.2	7.8	6.8
COc1cc(-n2c(C)nc3cc(C(=O)N4CCCN(C(C)=O)CC4)ccc32)cc(OC)c1OC	4.6	·	·	-0.1	0.2	-16.1
O/N=C\c1ccc2noc(-c3ccc(Cl)cc3)c2c1	4.6	32.0*	3.0	-0.7	-5.0	-8.2
O=C(OCCNc1nc(-c2ccccc2)nc2ccccc12)c1ccncc1	11.9	-4.4	47.5*	0.7	2.4	0.9
COCCNC(=O)c1c(N)[nH]c(C(=O)c2ccc(Br)cc2)c1-c1c(OC)ccc2ccccc12	·	·	·	·	-1.9	2.9
N#C/C(=C\c1ccc(-c2ccc([N+](=O)[O-])cc2)o1)C(=O)Nc1nc(-c2cccs2)cs1	10.4	-1.4	16.0	0.1	-7.2	-2.8
CCOc1ccccc1NC(=O)NCCc1c[nH]c2ccccc12	-1.7	5.5	63.5*	0.0	3.6	0.6
C[C@@H]1OC(C2CCCCC2)N(C)[C@H]2C[C@H]3c4[nH]c5c(-c6ccccc6)cccc5c4CCN3C(=O)[C@@H]12 (stereo partly drawn)	5.5	·	·	-7.9	-84.0	-352.6
C[C@@H](NC(=O)c1ccc(C#Cc2cccc(F)c2)cn1)C(C)(C)O	1.0	·	·	1.5	-31.2	-105.0
Cc1nn(-c2ccccc2)cc1/C=N/NC(N)=S	0.0	-5.4	-2.6	-1.4	-3.5	-4.2
O=c1oc2ccc(Cl)cc2cc1-c1ccccc1	-2.3	14.1*	-7.6	-0.5	-7.4	-14.4
COc1ccc(S(=O)(=O)N2CCSC2c2ccc(N)cc2)cc1 (stereo not drawn)	3.6	10.5*	-1.5	0.5	-1.4	13.2
